# Screening results as filed in PubChem.
# In the library only some 19% were active in any assay of this set; here they are far more common.
# Gal4-VP16 FLuc = counter-screen for ROR gamma inhibitors: Gal4-VP16 reporter; Drosophila S2 Gal4-VP16 UAS-luciferase, luminescence, 20 h; Potency, µM (titrated, usually from 53.6 µM), for the others: top-dose activity, negative = inhibition, usual class: inhibitors; actives 3.5% (n = 310,000); AID 2546;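 further: Gal4-VP16 expression switched on by copper sulfate through the metallothionein promoter; nearly all actives have a fitted effect of over 50% in size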
# DT40 TDP1 no CPT = qHTS for Inhibitors of human tyrosyl-DNA phosphodiesterase 1 (TDP1): qHTS in cells in absence of CPT. Potency, µM (titrated, usually from 46.2 µM), inactives show at the top dose activity change, negative = growth inhibition, hits mostly inhibitors. DT40 Tdp1-/- hTDP1 cells, no CPT, ATP luminescence, 48 h. AID 686978, 2013. actives 15% (n = 420,000); further: nearly all actives have a fitted effect of over 55% in size
#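 Seeded 400 DT40-hTDP1 cells/well (vehicle DMSO, no 20 nM CPT); pinned compounds; ≥48 hr at 37 °C; CellTiter-Glo luminescence as viability measure.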
# TDP1 block = blocks human tyrosyl-DNA phosphodiesterase 1; recombinant TDP1, AlphaScreen DNA substrate cleavage; Potency, µM (doses to about 130 µM), for inactives: top-dose activity change, negative = inhibition, usual class: inhibitors; actives 0.28% (n = 350,000); further: nearly all actives have a fitted effect of over 40% in size
#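 Steps: enzyme plus compound, 15 min RT; add biotin/phosphotyrosine-FITC oligonucleotide (15 nM final), react 5 min; add donor/acceptor beads (10 ug/ml final), 10 min; read AlphaScreen. Tdp1 at 1 nM final.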
# TDP1 cell CPT = DT40-hTDP1 cell growth loss with CPT | AID 686979 | chicken DT40 Tdp1-/-;hTDP1 cells + 20 nM CPT, ATP luminescence, 48 h | actives 12% (n = 420,000) | Potency, µM (titrated, usually from 46.2 µM), for inactives: at the highest dose activity change, negative = growth inhibition, hits mostly inhibitors; further: nearly all actives have a fitted effect of over 55% in size
#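 Cell growth measured by CellTiter-Glo luminescence after a minimum 48 h, 37 C compound exposure with 20 nM CPT in Tdp1-knockout DT40 cells stably expressing hTDP1, seeded 400/well; qHTS titration format.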
# RORgamma inh = inhibitors of mouse ROR gamma transcriptional activity | P51450 | Drosophila S2 Gal4-RORgamma UAS-luciferase reporter, 20 h | Potency, µM (top dose mostly 53.6 µM), inactives show at the highest dose activity change, negative = inhibition, usual class: inhibitors | actives 5.4% (n = 310,000) | AID 2551; further: nearly all actives have a fitted effect of over 60% in size
# Target sequence (P51450 whole entry, looked up, the tested form may be a part): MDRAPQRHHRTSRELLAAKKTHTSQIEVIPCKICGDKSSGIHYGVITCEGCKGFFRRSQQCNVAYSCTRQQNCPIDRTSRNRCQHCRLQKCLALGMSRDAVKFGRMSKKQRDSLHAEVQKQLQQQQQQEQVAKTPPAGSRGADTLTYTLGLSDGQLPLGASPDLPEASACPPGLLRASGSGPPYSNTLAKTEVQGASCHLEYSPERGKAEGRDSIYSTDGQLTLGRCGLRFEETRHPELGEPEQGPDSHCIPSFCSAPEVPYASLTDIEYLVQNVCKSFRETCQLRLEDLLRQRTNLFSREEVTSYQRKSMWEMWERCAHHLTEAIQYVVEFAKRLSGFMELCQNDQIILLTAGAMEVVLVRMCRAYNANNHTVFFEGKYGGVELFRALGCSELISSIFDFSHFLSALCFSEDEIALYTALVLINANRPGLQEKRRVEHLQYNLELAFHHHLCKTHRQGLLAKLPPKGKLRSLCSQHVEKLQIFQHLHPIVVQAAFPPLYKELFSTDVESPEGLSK
#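 Luciferase reporter read in Schneider cells carrying Gal4-RORγ (mouse) and UAS-Photinus luciferase; cells given compound 1 h before 700 uM copper sulfate induction, then incubated 20 h at ambient temperature.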
# Active calls of the source: *; ? = inconclusive; nt = no result shown; [ ] = remark or other dose. The call rests on the fitted dose curve; in most records, active means well fitted curve in the direction sought with a large enough effect; inconclusive means small, poorly fitted or top-dose-only effect, or another doubt; inactive means no such curve, though single readings can be large; an effect the other way counts as inactive or inconclusive. On the % scale 0 is the no-effect control and ±100 the full control effect; potency means the concentration at half of the fitted maximal effect.
SMILES,Gal4-VP16 FLuc,DT40 TDP1 no CPT,TDP1 block,TDP1 cell CPT,RORgamma inh
CC1(NC(=O)N2CCCCC2)CCS(=O)(=O)C1 (centres undefined),2%,-5%,2%,-12%,0%[10 µM]
COc1ccc(-c2cc(-c3ccc(O)cc3)nc(N)c2C#N)cc1OC,6%,?,-3%,?,-1%
CN(C)c1nc(N(C)C)nc(N2CC(CCl)OC2=N)n1 (centres undefined),4%,-10%,-6%,18%,3%
CC1CCN(c2cc(N3CCC(C)CC3)c([N+](=O)[O-])cc2/C=C(\C#N)c2nn(-c3ccccc3)c(N)c2C#N)CC1,-2%,-27%,4%,?,-8%
COc1ccc(-c2ccc3c(N)c(C(=O)Nc4ccc(C)cc4C)sc3n2)cc1OC,nt,?,-1%,4.1µM*,nt
COc1cc2nc(N3CCN(C(=O)C4CCCO4)CC3)nc(N)c2cc1OC (centres undefined),-6%,-10%,-6%,0%,8%
COc1cccc(-c2nc(CSCC(=O)NCCc3ccc(Cl)cc3)c(C)o2)c1,nt,?,7%,9.2µM*,nt
O=C(/C=C/c1ccc(I)cc1)c1ccc(B(O)O)cc1,1%,nt,7%,nt,?
COc1ccc(-c2nnc(SCC(=O)Oc3cc(C)ccc3C)o2)cc1,nt,-2%,3%,14%,nt
c1ccc(Cc2nnc(-c3ccccc3)o2)cc1,?,-24%,2%,-13%,-5%
Cc1oc(-c2ccccc2F)nc1CSCC(=O)NCCc1ccccc1,nt,18µM*,7%,13µM*,nt
CCOC(=O)c1c(S(=O)(=O)N2CCCC(C(=O)N3CCN(c4ccc(F)cc4)CC3)C2)c(C)n(C)c1C (centres undefined),nt,?,4%,23µM*,nt
c1ccc(CN2CCC(Nc3nc(-c4cccnc4)nc4ccccc34)CC2)cc1,-2%,13µM*,4%,18µM*,-26%
S=c1[nH]nc(CNc2ccc(Cl)cc2)n1Cc1ccccc1,-17%,2%,7%,4%,3.5µM*
COc1ccc(OC)c(C2C(C(=O)c3cc4ccccc4o3)=C(O)C(=O)N2c2cc(C)on2)c1 (centres undefined),4%,?,7%,?,10%
Cc1onc(C(=O)Nc2cccnc2Cl)c1[N+](=O)[O-],-1%,-13%,6%,?,15%
Cc1cccc(NC(=O)c2cnn(C)c2)c1C,2%,-8%,0%,-19%,13%
CCOCCCNc1nc2cc(OC)c(OC)cc2c2nc(-c3ccccc3)nn12,nt,6.5µM*,-2%,10µM*,nt
CC(OC(=O)C1=COCCO1)C(=O)c1ccc(C(C)(C)C)cc1 (centres undefined),nt,?,2%,?,nt
Cc1ccc(-n2c(SCC(=O)NCC3CCCO3)nc3n[nH]c(C)c3c2=N)cc1Cl (centres undefined),nt,9.2µM*,6%,9.2µM*,10%[0.365 µM]
Cc1ccc(-n2nc(C)c3c(C)c(CCC(=O)NCC4CCCO4)c(=O)n(C)c32)cc1 (centres undefined),1%,23µM*,0%,?,1%
CC1CN(Cc2c(O)ccc3c2oc(=O)c2ccccc23)CC(C)O1 (centres undefined),-1%,15µM*,-14%,15µM*,0%
CN1CCC[C@H]1CCNC(=O)c1c(-c2ccsc2)sc2ccccc12,nt,1%,0%,-2%,nt
O=C(CCN1CCN(c2ccccc2)CC1)N/N=C/c1ccccc1O,6.3µM*,-118%,0%,?,2µM*
COc1ccc(NCc2ccccc2[N+](=O)[O-])cc1OC,4%,16µM*,8%,16µM*,4%
SMILES,Gal4-VP16 FLuc,DT40 TDP1 no CPT,TDP1 block,TDP1 cell CPT,RORgamma inh
COC(=O)CSc1cc(C)nc(SC)n1,4%,1%,4%,1%,12%
CCN(CC)CCSc1nnc2c3cc(C)ccc3n(Cc3ccccc3)c2n1,-6%,21µM*,1%,?,-18%
CC(C)=CCc1c(O)cc2c(=O)c3ccc(O)cc3oc2c1O,nt,?,nt,-16%,nt
COc1ccc(NC(=O)c2c(-c3ccccc3)c(-c3ccccc3)nn(C)c2=O)c(OC)c1,nt,?,5%,16µM*,nt
COC(=O)c1ccc(N2CCN(C(=O)C3CC3)CC2)c([N+](=O)[O-])c1,2%,0%,nt,21%,12%
CCN(CC)c1ccc2c(C)cc(=O)oc2c1,5%,-9%,-7%,0%,-5%
O=C1CC2(CCN(C(=O)c3ccccc3Br)CC2)Oc2ccccc21,nt,-29%,1%,-22%,nt
Cc1cc(=O)c(C(=O)Nc2cccc(C(=O)NC3CC3)c2)nn1-c1ccccc1Cl,nt,18%,-1%,-27%,nt
COc1cccc(-c2c(C(=O)N/N=C/c3ccco3)nnn2-c2nonc2N)c1,-18%,2%,9%,-4%,11µM*
CN(CCc1ccccn1)C(=S)Nc1ccc(Cl)c(Cl)c1,?,?,5%,6%,?
CC(c1n[nH]c(=S)n1-c1ccc(F)cc1)N1CCCCC1 (centres undefined),?,-1%,-3%,3%,13µM*
Cc1nc2sc(-c3ccccc3)cc2c(=O)n1N,?,?,5%,?,7.1µM*
O=C(O)C1CCCN(S(=O)(=O)c2ccccc2)C1 (centres undefined),-10%,-16%,5%,13%,0%
O=C(Nc1ccc(Cl)cc1Cl)[C@@H]1CC=C[C@@H]2CCN(C3CCCCC3)C(=O)[C@@H]21,nt,18µM*,nt,16µM*,nt
O=C(Nc1ccccc1)N1CCCN(c2ccc(C(F)(F)F)cc2[N+](=O)[O-])CC1,?,?,6%,?,?
O=C(Nn1cnnc1)c1cc(-c2ccccn2)nc2ccccc12,-12%,-9%,5%,-17%,-17%
CCOc1ccc(NC(=NCc2ccc3c(c2)OCO3)SC2CC(=O)N(c3ccc(OCC)cc3)C2=O)cc1 (centres undefined),-9%,-28%,-1%,?,-35%
CC(=O)c1cccc(NC(=O)c2sc(-n3nc(C)c(CCC(C)C)c3C)nc2C)c1,nt,?,-7%,13µM*,nt
Cc1cccc(CNC(=O)CCCN2C(=O)CCn3nc(-c4cccn4C)cc32)c1,nt,-21%,8%,-29%,nt
O=C(CCCN1C(=O)/C(=C\c2ccccc2)SC1=S)N1CCOCC1,nt,?,9%,23µM*,nt
COc1ccc(S(=O)(=O)N(C)C)cc1NC(=O)C1CCN(c2ncnc3sc(C)c(C)c23)CC1,nt,9.2µM*,nt,21µM*,nt
COc1cc2c(cc1OC)C(COc1ccc(F)cc1)N(C(=O)C(C)C)CC2 (centres undefined),nt,?,8%,?,nt
